Experimental data from PubChem BioAssay.
Calls of active or inactive are those of the source. Unless noted, the rule behind the calls is not given here.

Assays:
[1] = tested on: XIP peptide (Xip251-270) binding; assay: XIP fragment 251-270 binding compounds – biochemical, small-molecule microarray, fluorescence 635/667 nm, 0.1 µg/mL protein, primary screen (AID 1182); settings: fluorescent protein binding, 635 nm, higher = more signal, called active from +8 up or from −8 down
[2] = tested on: XIP peptide (Xip251-270); assay: compounds binding XIP fragment 251-270 – biochemical, small-molecule microarray, fluorescence 635/667 nm, 0.5 µg/mL protein, primary screen (AID 1183); settings: fluorescence 635 nm, higher = more signal
[3] = blood-stage malaria parasite viability loss – strain 3D7, DAPI fluorescence, 100 nL, primary screen (AID 1184);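 note: parasites grown inside human red blood cells in medium with human serum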; settings: P. falciparum 3D7 growth, 3 d, higher = more signal
[4] = target: Homeobox protein Hox-A13 (Mus musculus) (UniProt Q62424); assay: disruptors of Hoxa13 oligonucleotide interaction – biochemical, fluorescence polarization, labeled oligonucleotide, primary screen (AID 1185); settings: Hoxa13:DNA binding, 15 min, higher = more signal, called active from +8 up or from −8 down
[5] = blockers of DNA damage checkpoint Chk1 activation – imaging, HeLa, hydroxyurea, phospho-Chk1 antibody, percent positive cells, primary screen (AID 1186); settings: hydroxyurea-induced phospho-Chk1 immunofluorescence imaging, higher = more signal
[6] = blockers of DNA damage checkpoint Chk1 activation – imaging, HeLa, hydroxyurea, phospho-Chk1 nuclear intensity, primary screen (AID 1187); settings: hydroxyurea-induced phospho-Chk1 immunofluorescence imaging, higher = more signal

Homeobox protein Hox-A13 (Mus musculus), sequence (Q62424 whole entry, looked up): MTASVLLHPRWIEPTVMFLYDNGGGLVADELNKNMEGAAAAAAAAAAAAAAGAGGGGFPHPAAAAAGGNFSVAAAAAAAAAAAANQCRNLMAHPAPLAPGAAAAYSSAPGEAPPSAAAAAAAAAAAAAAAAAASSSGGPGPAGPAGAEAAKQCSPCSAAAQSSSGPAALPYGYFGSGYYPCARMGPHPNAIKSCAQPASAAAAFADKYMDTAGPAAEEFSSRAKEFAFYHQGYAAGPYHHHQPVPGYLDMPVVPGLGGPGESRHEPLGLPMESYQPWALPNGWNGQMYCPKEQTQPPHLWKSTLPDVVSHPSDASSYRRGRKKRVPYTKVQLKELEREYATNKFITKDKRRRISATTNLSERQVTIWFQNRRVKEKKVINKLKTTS

SMILES	composite z-score [1]	composite z-score [2]	z-score [3]	z-score [4]	z-score [5]	z-score [6]
CN(C)CCCC[C@@H]1NC(=O)[C@@H]2C[C@H](C(=O)NCCCCCN)[C@H](c3ccc(O)cc3)N2C1=O	0.633 (inactive)	0.433	0.336	-1.21 (inactive)	-0.538 (inactive)	-0.472 (inactive)
CCCNC(=O)[C@@]1(C)c2ccccc2C(=O)N(Cc2cc(F)cc(C(F)(F)F)c2)[C@H]1c1ccc(CO)cc1	1.33 (inactive)	0.718	-0.8	-3.51 (inactive)	0.309 (inactive)	0.226 (inactive)
O=C1OCC=C[C@H]2OC34C=CCN(c5ccc6ccccc6c5)C(=O)[C@H]3N(CCO)C(=O)[C@@H]4[C@@H]12 (stereo partly specified)	0.594 (inactive)	0.605	0.666	-5.78 (inactive)	0.0775 (inactive)	0.219 (inactive)
CCCC[C@H]1C[C@@H]1[C@@H]1N(P(=O)(c2ccccc2)c2ccccc2)[C@](CO)(c2ccccc2)CC12CC2	-0.131 (inactive)	0.518	0.791	-2.7 (inactive)	0.335 (inactive)	0.514 (inactive)
CN(C)CCCCCCNC(=O)[C@@H]1C[C@@H]2C(=O)N[C@@H](Cc3ccccc3)C(=O)N2[C@@H]1c1cccc(OCCO)c1	2.15 (inactive)	0.809	0.526	-4.13 (inactive)	0.0258 (inactive)	-0.024 (inactive)
CCCCC(=C=CC[C@H](O)c1ccccc1OCCO)C[C@H](O)c1cc(Cl)cc(Cl)c1O	0.776 (inactive)	0.832	-1.09	-4.23 (inactive)	0.0899 (inactive)	1.23 (inactive)
C=CCOC(=O)[C@@H]1[C@H]2C(=O)O[C@H](c3ccccc3)[C@H](c3ccccc3)N2[C@H](c2ccc(OCCOC(=O)[C@H]3C[C@H]4C(=O)N[C@@H](Cc5ccccc5)C(=O)N4[C@H]3c3ccc(O)cc3)cc2)[C@@]12C(=O)Nc1ccc(I)cc12	2.09 (inactive)	0.81	0.265	6.27 (inactive)	-0.177 (inactive)	-0.343 (inactive)
Cc1ccc(S[C@]2(C(=O)NCc3ccccc3)CC(=O)N(Cc3cc(C(F)(F)F)cc(C(F)(F)F)c3)[C@@H]2c2ccc(CO)cc2)cc1	-0.384 (inactive)	0.365	-0.398	-2.38 (inactive)	0.199 (inactive)	0.311 (inactive)
CN1C(=O)C2C=CC(C(O)c3ccccc3)N(NC(=O)OC(C)(C)C)C2C1=O (stereo unspecified)	0.4 (inactive)	0.886	-0.305	-0.867 (inactive)	0.253 (inactive)	-0.0164 (inactive)
C=CCN1C(=O)[C@@]2(O[C@@H](CCO)[C@H]([Si](C)(C)c3ccc(OC)cc3)[C@H]2C)c2cc(NC(C)=O)ccc21	0.149 (inactive)	0.258	-2.74	-6.52 (inactive)	-0.0604 (inactive)	0.348 (inactive)
CN(C)CCCCNC(=O)[C@@H]1C[C@@H]2C(=O)N[C@@H](CCCCN)C(=O)N2[C@@H]1c1cccc(OCCO)c1	0.388 (inactive)	0.566	-0.114	-3.47 (inactive)	-0.833 (inactive)	-0.838 (inactive)
CN(C)CCCN1C(=O)[C@@]2(c3ccc([N+](=O)[O-])cc3)CC(=O)N(C3CCCCC3)[C@@H]2c2ccc(CO)cc21	-0.157 (inactive)	-0.0092	0.615	-0.595 (inactive)	-0.659 (inactive)	-0.648 (inactive)
C=C(CCCC)/C(=C/C[C@H](OC(C)=O)c1ccc(CO)o1)c1cc(C(=O)OC)ccc1OC	0.485 (inactive)	0.73	-1.52	-4.44 (inactive)	-0.92 (inactive)	-0.469 (inactive)
[N-]=[N+]=Nc1ccccc1[C@H]1OC(c2ccc(OCCCO)cc2)=N[C@@]1(CCS(=O)(=O)c1ccccc1)C(=O)N1CCOCC1	1.72 (inactive)	0.562	-2.04	-1.14 (inactive)	-0.0149 (inactive)	0.0382 (inactive)
CCOC(=O)C[C@H]1[C@H](OC(=O)c2ccccc2-c2ccccc2)[C@@H](NC(=O)c2ccc(-c3ccccc3)cc2)c2cc(OCCCO)ccc2N1C(=O)c1ccccc1	0.788 (inactive)	0.79	-1.43	-1.95 (inactive)	-0.189 (inactive)	0.151 (inactive)
Cc1ccc(S[C@]2(C(=O)NCC(C)C)CC(=O)N(Cc3ccccc3)[C@@H]2c2ccc(CO)cc2)cc1	1.34 (inactive)	0.404	-0.894	-2.95 (inactive)	0.306 (inactive)	-0.141 (inactive)
C=CCNC(=O)[C@@H]1[C@H]2C(=O)O[C@H](c3ccccc3)[C@H](c3ccccc3)N2[C@H](c2ccccc2OCCO)[C@@]12C(=O)N(C(=O)OCCOC)c1ccc(C#CCC(C(=O)OC)C(=O)OC)cc12	2.28 (inactive)	0.878	-2.14	-0.757 (inactive)	0.071 (inactive)	0.361 (inactive)
COc1ccc([Si](C)(C)[C@@H]2[C@@H](CC(=O)N3Cc4ccccc4C[C@H]3CO)O[C@]3(C(=O)N(Cc4cccc(N5C(=O)COc6ccccc65)c4)c4ccccc43)[C@H]2C)cc1	1.16 (inactive)	0.778	-2.79	-0.616 (inactive)	-0.635 (inactive)	-0.0275 (inactive)
COCCOC(=O)N1C(=O)[C@@]2(c3ccccc31)[C@H](c1ccc(O)cc1)N1[C@H](c3ccccc3)[C@H](c3ccccc3)OC(=O)[C@H]1[C@@H]2C(N)=O	-0.728 (inactive)	-0.0106	0.346	-5.26 (inactive)	-0.0882 (inactive)	-0.282 (inactive)
O=C1O[C@H](c2ccccc2)[C@H](c2ccccc2)N2[C@H]1[C@@H](C(=O)N1CCCCCCC1)[C@]1(C(=O)Nc3ccc(C#CC4=CCCCC4)cc31)[C@H]2c1ccc(O)cc1	8.07 (active)	1	-1.96	3.02 (inactive)	-0.323 (inactive)	-0.649 (inactive)
COCCOC(=O)N1C(=O)[C@@]2(c3ccccc31)[C@H](C(=O)N1CCCCCCC1)[C@H]1C(=O)O[C@H](c3ccccc3)[C@H](c3ccccc3)N1[C@@H]2c1ccccc1OCCO	2.16 (inactive)	0.83	-2.1	3.39 (inactive)	-0.26 (inactive)	-0.299 (inactive)
